{
  "source": "PubChem BioAssay AID1745847",
  "about": "(National Center for Advancing Translational Sciences (NCATS), 2022)",
  "note": "In all, about 2,100 compounds went through this assay and about 670 (32%) were called active. Inconclusive results (about 50%) are left out. The list shows a part of the results. Values without a mark were called inactive. The call rests on the fitted dose curve; in most records, active means well fitted inhibition curve with a large enough effect; inconclusive means small, poorly fitted or top-dose-only effect; inactive means no such curve, though single readings can be large or run the other way.",
  "data": [
    {"experiment": "CMV-Luciferase Counterscreen for Inhibitors of ATXN expression; further: nearly all actives have a fitted effect of over 55% in size; further: potency means the concentration at half of the fitted maximal effect; on activity change, negative = inhibition: on the % scale 0 is the no-effect control and ±100 the full control effect", "conditions": "HEK-293 CMV-luciferase reporter, luminescence, 24 h; series mostly up to 57.5 µM; activity change, negative = inhibition: at the top concentration", "text": "PI: Daniel Scoles Ph.D. University of Utah School of Medicine, Salt Lake City, Utah MLPCN Grant: NS073009 Spinocerebellar ataxia type 2 (SCA2) is a multisystem neurodegenerative disease caused by a dominantly acting mutation leading to expansion of a polyQ domain in the ataxin-2 protein (ATXN2). SCA2 patients develop progressive ataxia and later lose function in other neuronal systems. Prominent parkinsonian signs develop in some patients. Like many neurodegenerative disorders, no symptomatic or disease-modifying treatments are known. The primary objective of the proposed research is to identify compounds inhibiting ATXN2 expression and to test them for efficacy in SCA2 mouse models. We have developed a cell-based assay paired with an in vivo mouse model using identical luciferase expression constructs. This approach takes advantage of an ATXN2-luciferase transgene, with the luciferase gene flanked by the upstream and downstream portions of the ATXN2 gene. Here we describe a 5-7 dose quantitative high thoroughput screen (qHTS) for compounds lowering ATXN2 expression. We screened the NIH Molecular Libraries Small Molecule Repository (MLSMR) and NCGC's mechanistically annotated (MIPE) and drug repurposing (NPC) collections of compounds for lowering expression of an ATXN2-luciferase reporter in HEK-293 cells. The assay is a multiplexed cell viability assay to ensure target reduction in the absence of cytotoxicity. Secondary qHTS assays included a CMV-luciferase reporter expressed in HEK-293 cells as well as a biochemical assay using recombinant luciferase to detect inhibitors of the reporter enzyme. Compounds that inhibit ATXN2 expression but is not cytotoxic were selected for confirmatory and secondary screens.\nPROTOCOL TABLE (as described by Inglese J, Shamu CE and Guy RK. 2007) SEQUENCE No. (e.g., 1, 2, 3, etc.); PARAMETER (e.g., Cells, Incubation, Reagent, etc.); VALUE; DESCRIPTION. 1; Cells; 4 uL; white, solid bottom, 1536-well Greiner assay plate. 2; Incubation; 2 hr; 37 degree C in 5% humidified CO2. 3; Compounds; 23 nL; Kalypsis pintool (Wako USA) equipped with a 1536-well pin head. 4; Incubation; 24 hr; 37 degree C in 5% humidfified CO2. 5; Reagent; 1 uL; Gly-Phe-7-Amino-4-trifluoromethylcoumarin. 6; Incubation; 30 min; 37 degree C in 5% humidfified CO2. 7; Detection; Fluorescence; Viewlux plate reader (PerkinElmer). 8; Reagent; 3 uL; SteadyGlo luciferase solution (Promega). 9; Incubation; 5 min; room temperature. 10; Detection; Luminescence; ViewLux plate reader (PerkinElmer). NOTES (numbers refer to Sequence numbers above) 1. HEK-293 cells expressing CMV-luciferase reporter (designated as SC cells) were suspended in phenol-red free DMEM and dispensed in assay plates using a Multidrop Combi dispenser (Thermo Fisher Scientific). 2. Assay plates were incubated. Evaporation was prevented by covering assay plates with metal lids containing holes to allow gas diffusion. 3. Compounds were added in a dose response manner with the final concentrations of 57, 11.4, 2.28, 0.46, 0.091, 0.018, 0.0037 uM. Vehicle-only plates, with DMSO being pin-transferred to columns 5-48, were inserted uniformly at the beginning and the end of each library to monitor and record any shifts in assay performance. 5. 125 uM Gly-Phe-7-Amino-4-trifluoromethylcoumarin (MP Biomedicals) working concentration was used at a final concentration of 25 uM. 7. To assess cell viability; the assay plates were read using the ViewLux high-throughput CCD imager (PerkinElmer), wherein single end-point fluorescence measurement was acquired (excitation 405/10; emission 540/25 nm). 8. Detection reagent SteadyGlo Luciferase (Promega) was added to the assay plate. 10. Luminescence is then measured on the ViewLux imager equipped with a clear emission filter using a 2 sec exposure. […]", "values": [
      {"compound": "O=C(C1CCC(CNS(=O)(=O)c2cccc3nsnc23)CC1)N1CC=C(c2ccccc2)CC1", "note": "(stereo unspecified)", "Potency": "3.16 µM (active)"},
      {"compound": "COc1cc(N)ccc1Nc1c2ccccc2nc2ccccc12", "Potency": "25.1 µM (active)"},
      {"compound": "O=C(N/N=C/c1c(O)n(Cc2ccccc2)c(=O)c2ccccc12)c1cccnc1", "Potency": "12.6 µM (active)"},
      {"compound": "C=CCNc1oc(-c2ccc(Cl)cc2)nc1C#N", "activity change, negative = inhibition": "-10.5%"},
      {"compound": "COc1ccc(CSCC(=O)N/N=C/c2ccccc2O)cc1", "Potency": "25.1 µM (active)"},
      {"compound": "OCCNc1c2ccccc2nc2c(F)c(F)c(F)c(F)c12", "Potency": "7.94 µM (active)"},
      {"compound": "COc1cc(C=CC(=O)c2cc(OC)c(OC)c(OC)c2)cc(OC)c1OC", "Potency": "12.6 µM (active)"},
      {"compound": "COc1ccc(Cc2[nH]n3c(=O)cc(C(C)C)nc3c2-c2ccccc2)cc1", "Potency": "8.91 µM (active)"},
      {"compound": "CCn1c2ccccc2c2cc(NC(=O)COC(=O)Cc3cn4ccsc4n3)ccc21", "activity change, negative = inhibition": "33.4% [at 11.4 µM]"},
      {"compound": "COc1cccc2c1C(=O)C=C(C)C2=O", "Potency": "22.4 µM (active)"},
      {"compound": "CC(=O)Nc1ccc(NC2=Nc3ccccc3N3C2=Nc2c(c(C)nn2-c2ccccc2)C3c2ccccc2)cc1", "note": "(stereo unspecified)", "Potency": "1.12 µM (active)"},
      {"compound": "COc1ccc(N(C)S(=O)(=O)c2ccc(Cl)c(C(=O)NCCc3ccc(Cl)cc3)c2)cc1", "Potency": "14.1 µM (active)"},
      {"compound": "CCN1CCS/C1=C\\C=C\\C1=[N+](CC)CCS1", "Potency": "3.98 µM (active)"},
      {"compound": "O=C(CCCN1C(=O)/C(=C/c2ccccc2Cl)SC1=S)NNC(=O)c1ccc(Cl)cc1", "Potency": "3.98 µM (active)"},
      {"compound": "CC(C)(CO)NCc1c(OCc2ccc(Cl)cc2)ccc2ccccc12", "activity change, negative = inhibition": "-25.8%"},
      {"compound": "COc1ccc(CN(C)C(=O)c2cccc(NC(=O)CC3SC(N4CCCCC4)=NC3=O)c2)c(OC)c1", "note": "(stereo unspecified)", "Potency": "10 µM (active)"},
      {"compound": "O=C(NC1CCN(Cc2ccccc2)CC1)c1cccc(S(=O)(=O)Nc2ccc(SC(F)F)cc2)c1", "Potency": "14.1 µM (active)"},
      {"compound": "CCCC(=O)Nc1c(C(=O)OCC)[nH]c2ccccc12", "activity change, negative = inhibition": "-4.94% [at 11.4 µM]"},
      {"compound": "COc1ccc(NC(=O)N2CCN(c3nc(-c4cccc(OC)c4)cs3)CC2)cc1", "Potency": "3.55 µM (active)"},
      {"compound": "CCCN(CCC)S(=O)(=O)c1ccc(C(=O)Nc2nnc(-c3cc(OC)cc(OC)c3)o2)cc1", "Potency": "0.794 µM (active)"},
      {"compound": "O=C(CP(=O)(c1ccccc1)c1ccccc1)N/N=C/c1cc(Br)cc(Br)c1O", "Potency": "1.78 µM (active)"},
      {"compound": "FC(F)(F)c1cc(-c2ccccn2)nc2cc(-c3ccccc3)nn12", "activity change, negative = inhibition": "-0.328%"},
      {"compound": "COc1cc2nc(CN(C)Cc3ccc(SC)cc3)[nH]c(=O)c2cc1OC", "activity change, negative = inhibition": "4.26%"},
      {"compound": "O=C(COc1ccccc1Cl)Nc1ccc(N2CCN(C(=O)c3ccccc3)CC2)cc1", "Potency": "3.55 µM (active)"},
      {"compound": "O=c1c(O)c(-c2ccccc2)oc2ccccc12", "activity change, negative = inhibition": "-28.6% [at 11.4 µM]"},
      {"compound": "NC(Cc1ccccc1)c1csc(Nc2nccc(C(F)(F)F)n2)n1", "note": "(stereo unspecified)", "activity change, negative = inhibition": "5.13%"},
      {"compound": "O=C(Nc1nccs1)c1cccc(N2C(=O)c3cccc4c([N+](=O)[O-])ccc(c34)C2=O)c1", "activity change, negative = inhibition": "-20%"},
      {"compound": "O=C1/C(=C/c2ccc([N+](=O)[O-])cc2)C=C(c2ccccc2)N1c1ccc(O)cc1", "Potency": "3.98 µM (active)"},
      {"compound": "COc1ccc(C(=O)Cn2c(C(=O)/C=C/c3ccccc3)nc3ccccc32)cc1", "activity change, negative = inhibition": "92.9% [at 11.4 µM]"},
      {"compound": "O=C(Nc1cccc2c1CCCC2)c1cc([N+](=O)[O-])ccc1Cl", "Potency": "6.31 µM (active)"},
      {"compound": "CCc1nc(N)nc(N)c1-c1ccc(N(C)Cc2ccccc2)c([N+](=O)[O-])c1", "Potency": "0.501 µM (active)"},
      {"compound": "CC[C@H]1CN2CCc3cc(OC)c(OC)cc3C2C[C@@H]1C[C@H]1NCCc2cc(OC)c(OC)cc21", "note": "(stereo partly specified)", "Potency": "1.12 µM (active)"},
      {"compound": "COc1cc(C=CC(=O)c2ccccc2)cc(OC)c1OC", "activity change, negative = inhibition": "-4.63%"},
      {"compound": "CN1CCN(c2ccc(S(=O)(=O)N3CCCCC3)cc2NC(=O)/C=C/c2ccc(Cl)c([N+](=O)[O-])c2)CC1", "activity change, negative = inhibition": "-27% [at 11.4 µM]"},
      {"compound": "COc1cccc(C=NNC(=O)c2ccncc2)c1O", "Potency": "15.8 µM (active)"},
      {"compound": "Oc1ccc2ccccc2c1/C=C/c1ccc2c(Br)cc(Br)c(O)c2n1", "Potency": "3.16 µM (active)"},
      {"compound": "Cc1c(Cl)c([N+](=O)[O-])nn1Cc1ccc(C(=O)N/N=C\\c2cc(Cl)ccc2O)o1", "Potency": "0.631 µM (active)"},
      {"compound": "COc1ccccc1CNc1nc(NCc2cccc(OC)c2OC)c2sccc2n1", "Potency": "17.8 µM (active)"},
      {"compound": "Cc1ccc(CN2CCC(c3cc(-c4ccc(Cl)cc4)n[nH]3)CC2)cc1", "Potency": "22.4 µM (active)"},
      {"compound": "COc1ccc(-c2cnc3c(NC=O)cc(-c4ccccc4OC)cn23)cc1OC", "activity change, negative = inhibition": "153%"},
      {"compound": "NC(Cc1ccc(F)cc1)c1csc(Nc2cc(NCc3ccco3)ncn2)n1", "note": "(stereo unspecified)", "activity change, negative = inhibition": "0.881% [at 11.4 µM]"},
      {"compound": "Cc1ccc(-c2nc3cc(Br)cnc3nc2-c2ccc(C)cc2)cc1", "activity change, negative = inhibition": "-25.9% [at 11.4 µM]"},
      {"compound": "COc1ccc(CC(N)c2csc(NC(=O)c3cccc(OC(F)(F)F)c3)n2)cc1", "note": "(stereo unspecified)", "Potency": "28.2 µM (active)"},
      {"compound": "Cn1c(/C=C/c2ccc(Cl)cc2)c([N+](=O)[O-])c(=O)n(C)c1=O", "Potency": "31.6 µM (active)"},
      {"compound": "CN(C)C(=O)c1cccc(-c2cnc3c(NC=O)cc(-c4ccc(F)cc4)cn23)c1", "activity change, negative = inhibition": "49.3% [at 11.4 µM]"},
      {"compound": "Cc1ccc(C)c(S(=O)(=O)N2CCN(Cc3ccc(O)c4ncccc34)CC2)c1", "Potency": "2.82 µM (active)"}
    ]}
  ]
}
